Measured values from PubChem BioAssay (NCATS).
Results filed as inconclusive are left out. Calls come from the whole dose curve; as a rule, active = well fitted activation curve with a large enough effect; inconclusive = small, poorly fitted or top-dose-only effect; inactive = no such curve, though single readings can be large or run the other way.

biological target: Rap guanine nucleotide exchange factor 4 (Homo sapiens) (UniProt Q8WZA2); test: Confirmatory qHTS for agonist of cAMP-regulated guanine nucleotide exchange factor 4 (EPAC2) (AID 1645884); conditions: EPAC2 GEF activity, Rap1B-BODIPY-GDP fluorescence; series mostly up to 154 µM; activation: at the top concentration;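 note: nucleotide exchange releases bodipy-GDP from Rap1 and this lowers its fluorescence; nearly all actives have a fitted effect of over 65% in size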
Sequence (Q8WZA2 whole entry, looked up): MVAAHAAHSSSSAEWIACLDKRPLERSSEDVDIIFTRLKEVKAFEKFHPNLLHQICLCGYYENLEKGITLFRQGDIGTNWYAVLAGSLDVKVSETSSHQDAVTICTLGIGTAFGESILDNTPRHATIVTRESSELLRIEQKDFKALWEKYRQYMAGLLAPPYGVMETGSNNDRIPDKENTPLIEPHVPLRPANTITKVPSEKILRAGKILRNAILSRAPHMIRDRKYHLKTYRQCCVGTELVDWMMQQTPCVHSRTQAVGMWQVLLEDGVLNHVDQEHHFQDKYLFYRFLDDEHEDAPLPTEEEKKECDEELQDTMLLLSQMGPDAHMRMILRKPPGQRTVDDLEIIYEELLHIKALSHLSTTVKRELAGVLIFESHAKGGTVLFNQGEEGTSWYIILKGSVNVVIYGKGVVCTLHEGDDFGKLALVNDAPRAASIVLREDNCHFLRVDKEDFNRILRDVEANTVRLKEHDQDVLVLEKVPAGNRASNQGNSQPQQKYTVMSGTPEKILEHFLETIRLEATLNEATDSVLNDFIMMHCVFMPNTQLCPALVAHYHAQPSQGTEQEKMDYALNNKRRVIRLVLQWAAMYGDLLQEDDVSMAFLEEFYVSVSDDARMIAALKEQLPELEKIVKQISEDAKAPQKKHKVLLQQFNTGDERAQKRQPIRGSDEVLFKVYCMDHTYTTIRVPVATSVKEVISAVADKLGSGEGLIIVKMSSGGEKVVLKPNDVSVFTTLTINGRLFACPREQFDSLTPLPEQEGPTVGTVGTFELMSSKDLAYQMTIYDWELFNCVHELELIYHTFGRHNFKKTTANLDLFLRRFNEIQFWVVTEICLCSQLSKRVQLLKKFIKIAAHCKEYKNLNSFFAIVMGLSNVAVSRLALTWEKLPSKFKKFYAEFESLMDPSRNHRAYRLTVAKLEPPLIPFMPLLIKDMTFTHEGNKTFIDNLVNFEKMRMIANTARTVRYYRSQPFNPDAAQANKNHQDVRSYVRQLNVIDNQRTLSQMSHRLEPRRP
% is set by controls: 0 for no effect and ±100 for the full control effect.

activation, inactive:
COc1ncc2nc(-c3ccccc3)c(=O)n(Cc3cccs3)c2n1 3.52%, Oc1ccc2ccccc2c1-c1sc(Nc2ccccc2)n[n+]1-c1ccc(F)cc1 -601%, CC(=O)NC(c1ccc(Cl)cc1)c1ccc2cccnc2c1O (stereo not drawn) -1.77% [at 17.1 µM, percent relative to cAMP agonist control], COc1cc(C)c2c(=O)cc(-c3ccccc3)oc2c1 15.3%, O=C(O)/C(CC(=O)c1ccc(Cl)cc1)=N/Nc1ccc([N+](=O)[O-])cc1[N+](=O)[O-] -19.6%, Cc1ccccc1-c1ccc2ncnc(N3CCOCC3)c2c1 5.89%, COc1ccc(C2OCC3(COC(C)=O)C(C)C=C(C)C2C3C)cc1 (stereo not drawn) -6.08%, CC(=O)Oc1c2c(c3c(c1CC=C(C)C)O[C@@]14C(=CC5CC1C(C)(C)OC4(C/C=C(\C)C(=O)O)C5=O)C3=O)OC(C)(CCC=C(C)C)C=C2 (stereo partly drawn) -31.3%
